Sm TGR inh = inhibitors of Schistosoma mansoni thioredoxin glutathione reductase. 3% of 360,000 active. Potency, µM (highest dose often 114 µM), for the others: at the highest dose activity change, negative = inhibition, usual class: inhibitors. Q962Y6. purified TGR, DTNB reduction, TNB absorbance 405 nm; further: potency means the concentration at half of the fitted maximal effect; on the % scale 0 is the no-effect control and ±100 the full control effect; nearly all actives have a fitted effect of over 60% in size
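TGR 20 nM + NADPH 100 uM (dispensed conc.), cpd preinc 15 min RT; start with NADPH (500 uM addition) then DTNB (15 mM addition). Kinetic TNB absorbance, 405 nm filter. Four-parameter Hill fit across titration.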
Pf growth 48h = inhibits P. falciparum growth in the first generation, 48 h | P. falciparum luciferase growth in erythrocytes, 48 h | Potency, µM (doses to about 28.7 µM), for inactives: at the top dose activity change, negative = inhibition, hits mostly inhibitors | 5.9% of 310,000 active; further: potency means the concentration at half of the fitted maximal effect; on the % scale 0 is the no-effect control and ±100 the full control effect
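Luciferase-expressing P. falciparum in infected erythrocytes (2% hematocrit, 0.1% parasitemia final) in RPMI 1640/0.5% Albumax were exposed to compound for 48 hours at 37 C, 5% CO2; growth read as luminescence.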
HCMV antiviral = human cytomegalovirus inhibition; HFF cells, HCMV-luciferase reporter, 72 h; stronger effect = lower value; activity change, negative = inhibition, % at 57.5 µM; 4.5% of 410,000 active; AID 1259415; in the data active means activity change below about -60%; inconclusive means no clear call, values can overlap the other calls; inactive means above about -39%; further: on the % scale 0 is the no-effect control and ±100 the full control effect
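Steps: HFFs plated, 16 h 37C; compounds added; HCMV-luciferase added to MOI 1 PFU/cell; 72 h 37C; OneGlo reagent, 5 min room temperature; luminescence read, normalized to controls.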
Pf growth 96h = P. falciparum growth inhibition at 96 hour, primary screen for plastid delayed-death inhibitors; P. falciparum luciferase reporter growth, 96 h; Potency, µM (titrated, usually from 28.7 µM), without a hit: top-dose activity change, negative = inhibition, usual class: inhibitors; 6.9% of 320,000 active; AID 504834; further: potency means the concentration at half of the fitted maximal effect; on the % scale 0 is the no-effect control and ±100 the full control effect
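Compounds incubated with erythrocytes infected by luciferase-expressing P. falciparum (2% hematocrit, 0.05% parasitemia final) for 96 hours, 37 C in 5% CO2. Growth inhibition scored as decreased luciferase luminescence.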
HCV inhibitor = HCV inhibition | AID 651820 | Huh7.5.1 HCVcc-Cre infection, luciferase reporter, 44 h | 3.4% of 340,000 active | Potency, µM (doses to about 41.8 µM), without a hit: top-dose activity change, negative = inhibition, most hits filed as inhibitors; further: potency means the concentration at half of the fitted maximal effect; on the % scale 0 is the no-effect control and ±100 the full control effect
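Cells seeded at 1,000/well and cultured 4 h, then compounds added followed by HCVcc-Cre virus (~0.5 moi). After 44 h further culture, luciferase substrate was added, plates held 15 min at room temperature, and luminescence read for 15 sec.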
SARS PLP yeast = blocks SARS-CoV papain-like protease in a yeast assay; S. cerevisiae expressing SARS-CoV PLpro, growth rescue; Potency, µM (top dose mostly 32.9 µM), for inactives: at the highest dose activity, positive = growth rescue, most hits filed as activators; 0.19% of 330,000 active; AID 485353; calls by dose curve; further: potency means the concentration at half of the fitted maximal effect; 0% is about no effect; nearly all actives have a fitted effect of over 55% in size
* marks the source's active call; other numbers are inactive results; u = inconclusive; x = no result given; [ ] = remark or other dose. Hits are enriched below; roughly 15% of the tested compounds scored in any of these assays. Unless noted, the call rests on the fitted dose curve; in most records, active means well fitted curve in the direction sought with a large enough effect; inconclusive means small, poorly fitted or top-dose-only effect, or another doubt; inactive means no such curve, though single readings can be large; an effect the other way counts as inactive or inconclusive.

SMILES	Sm TGR inh	Pf growth 48h	HCMV antiviral	Pf growth 96h	HCV inhibitor	SARS PLP yeast
Cc1ccc(CN2CCc3[nH]c(=O)[nH]c(=O)c3C2)cc1	4%	2%	-37	1.2µM*	-12%	1%
COc1ccc(/C=N/Nc2nnc(C)n2N)cc1OC	-4%	u	-61*	-4%	22%	-5%
COc1ccc(CCNC(=O)C(C)c2ccc([N+](=O)[O-])cc2)cc1 (centres undefined)	8%	-10%	u	8.3µM*	-8%	0%
CC1Cc2ccccc2N1C(=O)COC(=O)c1c2c(nc3ccccc13)CCCCC2 (centres undefined)	-6%	u	-26	13µM*	u	-33%
CCc1nc2sc3ccccc3c(=O)c2c(=O)n1Cc1ccco1	35µM*	-24%	-3	u	14%	7%
O[C@@H]1CN(Cc2ccc(-n3cccn3)cc2)CC[C@H]1N1CCN(c2ccccc2F)CC1	-18%	u	u	10µM*	8.9µM*	2%
CC(C)(C)OC(=O)N1CCC(NC(=O)c2[nH]cnc2C(=O)Nc2cccc(Cl)c2)CC1	2%	u	0	u	22%	-1%
COc1ccc(NC(=O)Cn2c(=O)n(-c3ccc(OC)cc3)c(=O)c3sc4ccccc4c32)cc1	2%	x	9	x	x	x
COC(=O)c1c(C)[nH]c(C(=O)CSc2ncnc3sc(-c4ccccc4)cc23)c1C	2%	7%	u	0%	-16%	-6%
O=C(c1ccco1)N1CCN(Cc2cc(=O)c(OCc3ccccc3F)co2)CC1	-20%	u	-33	u	6%	5%
O=C1c2[nH]nc(-c3ccccc3O)c2C(c2cccc(OCc3ccccc3)c2)N1CCCO (centres undefined)	6%	x	5	x	x	x
COCCCNCCCCOc1ccccc1-c1ccccc1	-16%	u	-37	5%	u	-13%
Cc1cccc(C(=O)NC(Oc2ccccc2)C(Cl)(Cl)Cl)c1 (centres undefined)	5%	u	-9	7.4µM*	-2%	1%
Cc1ccc(C(NC(=O)C2CCCCC2)c2c(O)ccc3ccccc23)cc1 (centres undefined)	-3%	u	-66*	u	u	-28%
O=C1c2cccc3c(O)ccc(c23)C(=O)N1Cc1ccco1	6.3µM*	2%	-25	-19%	-5%	-1%
CCOc1ccc(C(=O)NC(C(=O)N2CCC2)C(C)C)cc1 (centres undefined)	5%	-6%	10	21%	9%	-2%
CCC(=O)Nc1cccc(NC(=O)c2ccccc2Br)c1	6%	33%	58	-7%	-24%	-5%
COc1cccc2[nH]c3c(N4CCC(C)CC4)ncnc3c12	-1%	9.3µM*	4	u	u	-3%
O=C(CC1CC2CCC1C2)N1CCN(S(=O)(=O)c2ccc(C(F)(F)F)cc2)CC1 (centres undefined)	x	x	-22	x	x	x
CC(C)c1ccc(/C=C/C(=O)n2nnc3ccccc32)cc1	-3%	12%	30	16%	-3%	x
Cc1cnc(C(=O)Nc2cc(F)ccc2C)cn1	x	25%	u	-11%	2%	-2%
Cc1ccccc1CNC(=O)c1ccc2nc([C@@H]3O[C@H](CO)[C@H](O)[C@H](O)[C@H]3O)[nH]c2c1	x	x	19	x	x	x
O=C(CSc1nnc(NC(=O)C2CC(=O)N(c3ccccc3)C2)s1)NCc1ccco1 (centres undefined)	45µM*	-2%	13	u	-1%	-3%
COc1cc(-c2nc(S(=O)(=O)c3ccc(C)cc3)c(N3CCOCC3)o2)cc(OC)c1OC	u	-15%	116	u	-14%	-10%
O=C(Nc1ccccc1C(=O)NCc1ccco1)Nc1cccc2ccccc12	-18%	u	u	-31%	11µM*	2%
N#Cc1nc(-c2ccc(OCc3ccc(Cl)cc3)cc2)oc1N1CCC(C(N)=O)CC1	-24%[11.4 µM]	x	-18	0%	u	0%
Cc1ccc(NC(=O)CSc2nc3ccccc3c(=O)n2CCCN2CCCCC2)cc1C	6%	12µM*	7	-20%	14µM*	-4%

From PubChem
